Inconclusive results are not listed. The source made the active and inactive calls. The call rests on the fitted dose curve; in most records, active means well fitted curve in the direction sought with a large enough effect; inconclusive means small, poorly fitted or top-dose-only effect, or another doubt; inactive means no such curve, though single readings can be large; an effect the other way counts as inactive or inconclusive.
Experiments:
[1] = Quantitative High-Throughput drug screen in 47 multiple myeloma cell lines against the NCATS MIPE library collection: AMO1_DSMZ cell viability assay (AID 1918927; further: nearly all actives have a fitted effect of over 30% in size)
Procedure, shortened: (§1)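 Viability readout: CellTiter-Glo luminescence following 5 min room-temperature incubation with reagent. Prior exposure: 48 h, 37C, humidified 5% CO2, 500 cells per well.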

[2] = Quantitative High-Throughput drug screen in 47 multiple myeloma cell lines against the NCATS MIPE library collection: ARP1_JJKsccF8 cell viability assay (AID 1918928; further: nearly all actives have a fitted effect of over 40% in size)
Procedure, shortened: (§2)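 Each line was plated at 500 cells/well and treated 48 h with library drugs. Viability came from CellTiter-Glo luminescence relative to DMSO and cell-free medium controls.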

[3] = Quantitative High-Throughput drug screen in 47 multiple myeloma cell lines against the NCATS MIPE library collection: ARD_JJKsccE7 cell viability assay (AID 1918929)
Procedure, shortened: as §1

[4] = Quantitative High-Throughput drug screen in 47 multiple myeloma cell lines against the NCATS MIPE library collection: Karpas620_DSMZ cell viability assay (AID 1918959); further: nearly all actives have a fitted effect of over 30% in size
Procedure, shortened: (§3)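 We plated 500 myeloma cells per well, pinned in MIPE 4.0 compounds, and incubated for 48 hours at 37C. ATP was then quantified with CellTiter-Glo, with DMSO and media-only wells defining 100% and 0%.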

[5] = Quantitative High-Throughput drug screen in 47 multiple myeloma cell lines against the NCATS MIPE library collection: KMM1_JCRB cell viability assay (AID 1918960); further: nearly all actives have a fitted effect of over 30% in size
Procedure, shortened: as §2

[6] = Quantitative High-Throughput drug screen in 47 multiple myeloma cell lines against the NCATS MIPE library collection: JIM1_ECACC cell viability assay (AID 1918964)
Procedure, shortened: as §1

[7] = Quantitative High-Throughput drug screen in 47 multiple myeloma cell lines against the NCATS MIPE library collection: H1112_PLB cell viability assay (AID 1918967; further: nearly all actives have a fitted effect of over 30% in size)
Procedure, shortened: as §1

[8] = Quantitative High-Throughput drug screen in 47 multiple myeloma cell lines against the NCATS MIPE library collection: Karpas25_ECACC cell viability assay (AID 1918968; further: nearly all actives have a fitted effect of over 35% in size)
Procedure, shortened: as §1

[9] = Quantitative High-Throughput drug screen in 47 multiple myeloma cell lines against the NCATS MIPE library collection: JIM3_ECACC cell viability assay (AID 1918963; further: nearly all actives have a fitted effect of over 35% in size)
Procedure, shortened: as §3

[10] = Quantitative High-Throughput drug screen in 47 multiple myeloma cell lines against the NCATS MIPE library collection: INA6_PLB cell viability assay (AID 1918965; further: nearly all actives have a fitted effect of over 55% in size)
Procedure, shortened: as §1

Measured: Potency
Potency means the concentration at half of the fitted maximal effect.

CN(C)[C@@H]1C(=O)C(C(N)=O)=C(O)[C@@]2(O)C(=O)C3=C(O)c4c(O)cccc4[C@@](C)(O)[C@H]3C[C@@H]12
active: [2] 16600 nM
not listed: [9] | [10]
inactive: all other assays above

O=P1(NCCCl)OCCCN1CCCl (stereo not given)
active: [1] 5900 nM | [9] 20900 nM

CNC(=O)N1N=C(c2ccc(N)cc2)c2cc3c(cc2CC1C)OCO3 (stereo not given)
active: [1] 1870 nM | [3] 2350 nM | [9] 4690 nM | [10] 1180 nM | [8] 9350 nM
inactive: [7]

C#CCN(C)[C@H](C)Cc1ccccc1
inactive: [2] | [3] | [4] | [9] | [7] | [8]

Cc1sc2c(c1C)C(c1ccc(Cl)cc1)=N[C@@H](CC(=O)OC(C)(C)C)c1nnc(C)n1-2
active: [1] 83.3 nM | [2] 209 nM | [3] 41.8 nM | [4] 132 nM | [5] 66.2 nM | [9] 1660 nM | [10] 29.6 nM | [7] 6620 nM | [8] 526 nM

CNCC(O)c1ccc(O)cc1 (stereo not given)
not listed: [5] | [8]
inactive: all other assays above

COc1ccc(C(=O)c2c(C)n(CCN3CCOCC3)c3ccccc23)cc1
inactive: [1] | [2] | [3] | [5] | [9] | [7]

Cc1cccc(C)c1NC(=O)CN1CCCC1=O
not listed: [1] | [6]
inactive: all other assays above

C[C@@H]1O[C@@H](O[C@H]2C[C@@H](O)[C@]3(CO)[C@H]4[C@H](O)C[C@]5(C)[C@@H](C6=CC(=O)OC6)CC[C@]5(O)[C@@H]4CC[C@]3(O)C2)[C@H](O)[C@H](O)[C@H]1O
active: [1] 9.3 nM | [2] 41.8 nM | [3] 14.8 nM | [4] 37.2 nM | [9] 41.8 nM | [6] 13.2 nM | [10] 23.5 nM | [7] 83.3 nM | [8] 37.2 nM

N[C@@H](Cc1ccc(N(CCCl)CCCl)cc1)C(=O)O
active: [1] 18700 nM | [2] 16600 nM | [3] 18700 nM | [4] 10500 nM | [5] 13200 nM | [9] 16600 nM | [6] 10500 nM | [10] 1320 nM | [7] 6620 nM | [8] 13200 nM

CCCC(C)(COC(N)=O)COC(=O)NC(C)C (stereo not given)
not listed: [3] | [9]
inactive: all other assays above

C[C@@H]1[C@@H](CC(C[C@H]2O[C@@H]3O[C@]4(C)CC[C@@H]5[C@H](C)CC[C@@H]([C@H]2C)[C@@]35OO4)C[S+](=O)([O-])c2ccc(COC(=O)N(C)C)cc2)O[C@@H]2O[C@]3(C)CC[C@H]4[C@H](C)CC[C@@H]1[C@@]24OO3 (stereo not given in full)
active: [1] 118 nM | [2] 93.5 nM | [3] 118 nM | [4] 41.8 nM | [5] 105 nM | [9] 264 nM | [6] 66.2 nM | [10] 235 nM | [7] 209 nM | [8] 118 nM

Cc1cc(SCc2sc(-c3ccc(C(F)(F)F)c(F)c3)nc2C)ccc1OCC(=O)O
active: [9] 20900 nM | [7] 20900 nM | [8] 16600 nM

C=C(C)[C@H]1Cc2c(ccc3c2O[C@@H]2COc4cc(OC)c(OC)cc4[C@@H]2C3=O)O1
active: [1] 469 nM | [2] 526 nM | [3] 332 nM | [4] 296 nM | [5] 235 nM | [9] 935 nM | [6] 418 nM | [10] 118 nM | [7] 132 nM | [8] 46.9 nM

C[C@@H]1[C@@H](C(=O)C[C@H]2O[C@@H]3O[C@]4(C)CC[C@@H]5[C@H](C)CC[C@@H]([C@H]2C)[C@@]35OO4)O[C@@H]2O[C@]3(C)CC[C@H]4[C@H](C)CC[C@@H]1[C@@]24OO3
active: [1] 83.3 nM | [2] 132 nM | [3] 148 nM | [4] 41.8 nM | [5] 46.9 nM | [9] 187 nM | [10] 264 nM | [7] 469 nM | [8] 52.6 nM

CC(C)CC(N(C)C)C1(c2ccc(Cl)cc2)CCC1 (stereo not given)
active: [7] 5260 nM
not listed: [8] | [10]
inactive: all other assays above

CNC(=O)c1ccc(N2C(=S)N(c3ccc(C#N)c(C(F)(F)F)c3)C(=O)C23CCC3)cc1F
inactive: [2]
active: [1] 2640 nM | [3] 16600 nM | [4] 18700 nM | [5] 16600 nM | [9] 23500 nM | [10] 16600 nM | [7] 3720 nM | [8] 2960 nM

COc1ccc2c(c1OC)CN1CCc3cc4c(cc3C1C2)OCO4 (stereo not given)
inactive: [7]
active: [9] 16600 nM | [10] 18700 nM | [8] 18700 nM

CN(C)CCc1ccc(O)cc1
inactive: [1] | [3] | [4] | [5] | [9] | [7]

Fc1ccc(C(OCCN2CCN(CCCc3ccccc3)CC2)c2ccc(F)cc2)cc1
inactive: [1] | [4] | [5] | [6]
active: [2] 20900 nM | [9] 13200 nM | [10] 13200 nM | [7] 13200 nM | [8] 8330 nM

Cn1c(CCCC(=O)O)nc2cc(N(CCCl)CCCl)ccc21
inactive: [3] | [4] | [5] | [9]
active: [10] 18700 nM

COC[C@H]1OC(=O)c2coc3c2[C@@]1(C)C1=C(C3=O)C2CCC(=O)[C@@]2(C)C[C@H]1OC(C)=O (stereo not given in full)
active: [1] 8330 nM | [2] 1480 nM | [3] 14800 nM | [4] 4690 nM | [5] 7430 nM | [9] 4690 nM | [6] 8330 nM | [10] 2350 nM | [7] 2640 nM | [8] 526 nM

O=C1CC[C@@]2(O)[C@H]3Cc4ccc(O)c5c4[C@@]2(CCN3CC2CC2)[C@H]1O5
active: [10] 8330 nM
not listed: [1]
inactive: all other assays above

CN(C)CCN(C)CCc1ccc(Cl)c(Cl)c1
active: [1] 20900 nM
not listed: [6] | [8]
inactive: all other assays above

Cn1cc(C2=C(c3cn(C4CCN(Cc5ccccn5)CC4)c4ccccc34)C(=O)NC2=O)c2ccccc21
active: [1] 935 nM | [3] 9350 nM | [4] 5900 nM | [5] 4180 nM | [9] 8330 nM | [6] 1320 nM | [10] 4690 nM | [7] 10500 nM | [8] 8330 nM

COC1(CS(=O)c2ccccc2)CCN(CCc2c[nH]c3ccc(F)cc23)CC1 (stereo not given)
inactive: [2] | [3] | [9] | [7]
active: [8] 9350 nM

NCC1(CC(=O)O)CCCCC1
not listed: [6]
inactive: all other assays above

COc1ccc(C(CN(C)C)C2(O)CCCCC2)cc1 (stereo not given)
inactive: [2] | [3] | [4] | [9] | [6] | [8]

O=C(O)C(=O)c1cn(Cc2ccccc2)c2ccc(-c3ccc(OC(F)(F)F)cc3)cc12
active: [9] 18700 nM | [7] 14800 nM | [8] 16600 nM
not listed: [10]
inactive: all other assays above

COC[C@@H](NC(C)=O)C(=O)NCc1ccccc1
inactive: [1] | [3] | [4] | [5] | [9] | [7]

O=c1[nH]c2ccccc2n1CCCN1CCC(n2c(=O)[nH]c3cc(Cl)ccc32)CC1
active: [4] 20900 nM | [10] 18700 nM | [8] 37.2 nM
inactive: [9]

CC1=C2C[C@@H]3[C@@H](CC=C4C[C@@H](O)CC[C@@]43C)[C@@H]2CC[C@]12O[C@H]1C[C@H](C)CN[C@H]1[C@H]2C
inactive: all assays above

CC(O)(CS(=O)(=O)c1ccc(F)cc1)C(=O)Nc1ccc(C#N)c(C(F)(F)F)c1 (stereo not given)
active: [1] 662 nM | [3] 1660 nM | [4] 2090 nM | [5] 2640 nM | [9] 2960 nM | [6] 4180 nM | [10] 590 nM | [7] 235 nM | [8] 264 nM

CN1CCN(C(=O)O[C@H]2c3nccnc3C(=O)N2c2ccc(Cl)cn2)CC1
not listed: [2] | [3]
inactive: all other assays above
